Rows were chosen to be rich in hits. Some 3.2% of all compounds tested hit in one or more screens of this group.
PGC1a acetyl inh: modulators of PGC1a acetylation; U2OS PGC1a acetylation, AlphaScreen anti-acetyl-lysine; with virally co-expressed GCN5 acetyltransferase; inhibition, % at 15.6 µM; 350,000 tested, 0.17% active;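 active = every replicate shows inhibition of at least 40%; inconclusive = mean inhibition at least 40% but some replicate below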;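 also: 0% = neutral control wells and 100% = positive control wells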
INS-1E GSIS act: primary screen for activators of insulin secretion dependent on glucose, INS-1E cells, GLuc reporter luminescence; INS-1E GLuc reporter insulin secretion, 2-3 h; 370,000 tested, 0.61% active; activation, % at 16.6 µM; AID 743287;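 active = lowest replicate activation of at least 40%, so every replicate reaches that level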;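 also: 0% = median of neutral control wells and 100% = median of IBMX positive control wells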
CaV13 ICDI inh: Primary screen for inhibitors of IQ motif and Ca2+-dependent inactivation inhibitor domain binding in CACNA1D, Förster resonance energy transfer in living cells, …; HEK cells, CFP/YFP FRET ICDI-IQ, plate reader, 10 min; percent FRET-ratio fall versus neutral wells; inhibition, % at 12.3 µM; 340,000 tested, 0.098% active; AID 743397;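 active = mean replicate inhibition of at least 30% and at least 1% of replicates passing that level; inconclusive = only one of the two criteria is met; inactive = neither criterion is met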;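 also: 0% = median of the neutral control wells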
ERAP1 inh: ERAP1 (human) enzyme inhibition | Q9NZ08 | recombinant ERAP1, Leu-AMC fluorescence, 60 min | inhibition, % at 10.7 µM | 340,000 tested, 0.15% active | AID 652197;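 active = mean replicate inhibition of at least 30%, or all replicates individually reaching that 30% level; inactive = mean below 30% and not every replicate reaching it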;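 also: 0% = neutral control wells and 100% = L-leucinethiol positive control wells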
Target sequence (Q9NZ08 whole entry, looked up): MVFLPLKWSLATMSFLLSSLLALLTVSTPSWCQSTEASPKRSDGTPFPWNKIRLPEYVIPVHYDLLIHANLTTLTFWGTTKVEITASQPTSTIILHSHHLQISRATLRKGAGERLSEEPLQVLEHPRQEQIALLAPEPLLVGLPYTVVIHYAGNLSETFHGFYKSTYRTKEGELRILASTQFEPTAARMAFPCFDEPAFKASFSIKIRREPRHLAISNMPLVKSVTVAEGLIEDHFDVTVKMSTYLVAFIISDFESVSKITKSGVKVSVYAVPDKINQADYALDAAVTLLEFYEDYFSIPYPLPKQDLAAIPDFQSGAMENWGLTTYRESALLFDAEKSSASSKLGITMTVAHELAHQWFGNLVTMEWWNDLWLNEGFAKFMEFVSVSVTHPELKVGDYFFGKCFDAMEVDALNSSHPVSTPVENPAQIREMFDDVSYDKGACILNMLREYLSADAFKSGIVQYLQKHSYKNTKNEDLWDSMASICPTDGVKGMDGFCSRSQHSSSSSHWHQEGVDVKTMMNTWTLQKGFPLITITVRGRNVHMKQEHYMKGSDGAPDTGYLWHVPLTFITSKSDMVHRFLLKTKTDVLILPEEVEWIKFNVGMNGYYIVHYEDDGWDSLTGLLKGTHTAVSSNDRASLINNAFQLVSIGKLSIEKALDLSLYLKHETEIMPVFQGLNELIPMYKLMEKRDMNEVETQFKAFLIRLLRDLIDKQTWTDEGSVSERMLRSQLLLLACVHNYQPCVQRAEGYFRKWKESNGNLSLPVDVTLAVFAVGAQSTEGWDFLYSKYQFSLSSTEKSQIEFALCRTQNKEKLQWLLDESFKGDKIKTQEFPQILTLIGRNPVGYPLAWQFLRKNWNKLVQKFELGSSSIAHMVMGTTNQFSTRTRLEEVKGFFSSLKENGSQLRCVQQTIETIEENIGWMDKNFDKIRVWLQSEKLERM
rRNA inh HTS: inhibits bacterial ribosomal RNA function over humanized ribosomes; E. coli WT GFP vs humanized-ribosome RFP mutants, fluorescence, 24 h; active compounds read low; DMSO median 0, no signal -100; GFP signal change (wild-type ribosome), % (test concentration not listed); 350,000 tested, 1.6% active; AID 720706;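 active = significant combined selectivity score with lowered wild-type GFP, culture density cut under 30%, mutant RFP and density less affected; inactive = any of these conditions unmet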
DENV2 CPE rescue: DENV2-induced cell death inhibition | DENV2-infected cells, cytopathic effect rescue, plate reader | CPE inhibition, % at 9.99 µM | 350,000 tested, 1.7% active | AID 651640; in the data active = CPE inhibition above about 20%, passing the limit was not always enough; inconclusive = no clear call, values can overlap the other calls; tested in BHK-21 cells;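 also: 0% = median of neutral control wells and 100% = median of positive control wells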
* marks the source's active call; other numbers are inactive results; ? = inconclusive; nt = no result shown.

SMILES	PGC1a acetyl inh	INS-1E GSIS act	CaV13 ICDI inh	ERAP1 inh	rRNA inh HTS	DENV2 CPE rescue
C[C@@H]1CCCCO[C@@H](CN(C)C(=O)CCCN(C)C)[C@H](C)CN([C@@H](C)CO)C(=O)c2cc(NC(=O)Cc3ccccc3)ccc2O1	-14.0	15.4	nt	1.9	7.1	-6.8
CCCNC(=O)N1CC(=O)N2[C@H](CO)[C@@H](c3ccc(C#Cc4cccc(F)c4)cc3)[C@@H]2C1	-2.2	-19.6	nt	1.1	-58.6	8.6
Cc1ccc(S(=O)(=O)Nc2cccc3c2O[C@@H](CN(C)C(=O)Nc2ccc4c(c2)OCO4)[C@@H](C)CN([C@H](C)CO)C3=O)cc1	-4.4	-22.3	nt	0.4	-6.8	22.2*
O=C(NC1CCCCC1)N[C@@H]1C=C[C@@H](CC(=O)N2CCOCC2)O[C@@H]1CO	-7.9	14.1	nt	-1.5	3.8	-2.6
COc1ccc2cc(C[C@@H]3CC[C@@H](CO)O3)ccc2c1	10.7	7.4	-6.6	nt	-23.4*	4.5
C[C@@H]1CCCCO[C@@H](CN(C)C(=O)Nc2cccc3ccccc23)[C@H](C)CN([C@@H](C)CO)C(=O)c2cc(NC(=O)NC3CCCCC3)ccc2O1	4.5	9.2	nt	0.5	9.8	19.3
Cc1ccc(NC(=O)CCc2c(C)nn(-c3ccc(N4CCCCC4)nn3)c2C)cc1	nt	-25.5	-7.0	0.6	-25.1*	3.7
C[C@@H]1CN([C@@H](C)CO)C(=O)c2cc(NC(=O)NC3CCCCC3)ccc2O[C@@H](C)CCCCO[C@H]1CN(C)Cc1ccc2c(c1)OCO2	-1.8	-12.3	nt	-0.9	-1.6	45.0*
CCC(=O)N1[C@H](CN(C)C(=O)c2cccc(F)c2)[C@@H](c2ccccc2)[C@@H]1CO	-3.0	7.7	nt	nt	-1.6	1.3
COCC(=O)N(C)C[C@@H]1Oc2ncc(C#C[C@@H](C)O)cc2C(=O)N([C@H](C)CO)C[C@@H]1C	-1.2	17.0	nt	-2.4	5.8	4.3
CC1(Cc2ccc3c(c2)OCO3)C(=O)Nc2ccc(-c3cccc(C(F)(F)F)c3)cc21 (stereo unspecified)	-6.9	nt	-13.9	-8.9	nt	-10.2
O=C(NCCCN1CCOCC1)c1ccc2c(c1)N(Cc1ccccc1)C(=O)c1ccccc1S2	3.8	-2.5	-5.2	-0.7	-0.3	2.8
CC(=O)c1cccc(NC(=O)CCC(=O)Oc2ccc(C)cc2)c1	6.6	222.4*	-19.1	-1.7	9.3	0.6
CC1(C)CC2CC(C)(CN2S(=O)(=O)c2ccc(C(=O)Nc3ccc(S(=O)(=O)N4CCOCC4)cc3)cc2)C1 (stereo unspecified)	nt	8.4	-4.4	1.0	-4.3	-2.7
CCCC(=O)C1=C(SCC)CC(C)(C)C(C(=O)OC)C1=O (stereo unspecified)	-2.7	nt	-0.7	nt	nt	nt
C/C=C/c1ccc2c(c1)O[C@@H](CN(C)C(=O)Nc1ccccc1)[C@@H](C)CN([C@@H](C)CO)S2(=O)=O	-11.3	-23.7	nt	-0.9	-9.0	-6.0
COc1ccc(NC(=O)N(C)C[C@@H]2OCCCC[C@@H](C)Oc3ccc(NS(=O)(=O)c4cn(C)cn4)cc3C(=O)N([C@H](C)CO)C[C@H]2C)cc1	9.7	-0.2	nt	-1.6	-2.3	1.5
CCCCC1Cc2[nH]c(=S)[nH]c(=O)c2C(C(C)C)O1 (stereo unspecified)	nt	41.9*	-5.3	-0.6	19.4	-4.1
C[C@@H]1CN([C@H](C)CO)S(=O)(=O)c2ccc(C#CC3CC3)cc2O[C@@H]1CN(C)Cc1ccncc1	-23.2	-0.5	nt	-0.2	-5.2	-9.3
CO[C@H]1CN(C)C(=O)c2ccc(NC(=O)c3cnccn3)cc2OC[C@H](C)NC[C@H]1C	0.9	1.1	nt	-2.9	5.7	53.2*
Cn1nccc1NC(=O)Nc1ccc(Cl)cc1	2.0	-13.5	-4.3	5.2	-35.2*	11.2
COc1ccc(Cl)cc1NC(=O)NCC1CCN(C(=O)OC(C)(C)C)CC1	?	nt	-15.1	-1.9	-20.4*	-8.1
C[C@@H]1CN([C@H](C)CO)S(=O)(=O)c2ccc(C#CC3CCCC3)cc2O[C@H]1CN(C)C	-51.8	9.2	nt	-8.5	1.0	61.2*
O=S(=O)(c1ccccc1)N1CC2(C1)[C@@H](c1ccccc1)[C@H](CO)N2CC1CC1	nt	-8.2	nt	-0.1	-4.2	-14.1
Cc1c(C(=O)OCC(=O)N(C)Cc2ccccc2)oc2ccccc12	1.7	-48.0	-2.8	-0.9	-32.1	-14.0
SMILES	PGC1a acetyl inh	INS-1E GSIS act	CaV13 ICDI inh	ERAP1 inh	rRNA inh HTS	DENV2 CPE rescue
Cn1nc(C(C)(C)C)c([N+](=O)[O-])c1C(=O)Nc1ccc(Br)cc1	nt	nt	5.8	nt	-26.0*	-4.8
C[C@@H]1CN([C@@H](C)CO)C(=O)CCCn2nncc2CO[C@@H]1CN(C)S(=O)(=O)c1ccccc1F	-5.5	12.6	-6.7	0.7	-1.2	-1.8
C[C@@H]1CN([C@@H](C)CO)C(=O)c2cc(Br)cnc2O[C@@H]1CN(C)C(=O)C1CCC1	10.3	-0.1	nt	nt	-0.2	nt
CC1(C)CC(N2CCCCC2)=CC(=[N+]2CCCCC2)C1	-1.7	-39.0	-3.6	3.9	-36.8*	5.6
CCOc1ccc(CCNC(=O)CCc2nc3ccccc3[nH]2)cc1OCC	0.2	30.6	-4.8	23.2	-19.8*	2.2
Cc1noc(C)c1NC(=O)N(C)C[C@H]1Oc2c(NC(=O)Nc3ccccc3)cccc2C(=O)N([C@@H](C)CO)C[C@H]1C	-1.1	2.9	nt	nt	-0.9	nt
Cn1cnc(S(=O)(=O)N[C@H]2CC[C@H](CC(=O)NCC3CCCCC3)O[C@H]2CO)c1	-3.0	-2.2	nt	-1.2	-1.7	79.6*
CO[C@H]1CN(C)C(=O)c2ccc(NS(=O)(=O)c3ccc(-c4ccccc4)cc3)cc2OC[C@@H](C)NC[C@@H]1C	-5.7	-8.8	nt	25.4	-0.8	29.2*
COCC#Cc1cnc2c(c1)C(=O)N([C@H](C)CO)C[C@H](C)[C@@H](CN(C)C)O2	9.4	0.1	nt	0.4	8.1	nt
C[C@@H]1CN([C@@H](C)CO)C(=O)c2cc(-c3cccc(F)c3)cnc2O[C@H]1CN(C)CC1CCOCC1	-8.9	3.3	nt	nt	4.0	14.5
COc1ccc(-c2cc(C(F)(F)F)nc(SCc3cccc(C(=O)O)c3)n2)cc1	-6.0	-32.8	-6.7	-1.8	-43.3*	-2.9

Bioassay records (PubChem BioAssay)
